# Assay results reported in the supplement of paper PMC7858590.
# “And” between values parts separate entries of the source, which are not always exact repeats. Equal entries are not always repeated.
# Tested on: human monocyte-derived macrophages (polarized)
# Assay: cell shape (eccentricity) Z-score vs DMSO control; higher = more elongated, M2-like morphology
# Details: 5 µM; 24 h; macrophage state: M1-polarized (IFNg + TNFa), cytokines present during treatment
# Protocol: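 Primary-screen hits were rescreened on polarized hMDMs with the differentiating cytokines (IL-4 + IL-13 or IFNg + TNFa) kept in the medium during treatment with compound at 5 uM for 24 h. The eccentricity Z-score vs DMSO wells is averaged over experiments.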
row,Compound,cell shape (Z-score)
1,O=C1c2ccccc2-c2n[nH]c3cccc1c23,9.54
2,c1cc(-c2cnn3cc(-c4ccc(OCCN5CCCCC5)cc4)cnc23)ccn1,1.96
3,CC1(C)C[C@@H]1C(=O)N/C(=C\CCCCSC[C@H](N)C(=O)O)C(=O)O,5
4,CC1(C)CCC(c2ccc(Cl)cc2)=C(CN2CCN(c3ccc(C(=O)NS(=O)(=O)c4ccc(N[C@H](CCN5CCOCC5)CSc5ccccc5)c(S(=O)(=O)C(F)(F)F)c4)cc3)CC2)C1,4.31
5,CCCCCCN(CCCCCC)C(=O)Cc1c(-c2ccc(F)cc2)[nH]c2ccccc12,-4.11
6,CC(C)(C)c1nc(-c2cccc(NS(=O)(=O)c3c(F)cccc3F)c2F)c(-c2ccnc(N)n2)s1,-2.77
7,O=C(Nc1ccncc1)c1cc([N+](=O)[O-])ccc1Cl,5.38
8,COc1cc(-c2ccc(=O)[nH]n2)ccc1OC(F)F,-4.29
9,CCOC(=O)N[C@@H]1CC[C@@H]2[C@@H](C1)C[C@H]1C(=O)O[C@H](C)[C@H]1[C@H]2/C=C/c1ccc(-c2cccc(F)c2)cn1,5.58
10,COc1cc(C(=O)N2CCC(N3CCN(C)CC3)CC2)ccc1Nc1ncc2c(n1)N(C)c1ccccc1C(=O)N2C,-5.99
11,COc1cc(OC)c(/C=C/S(=O)(=O)Cc2ccc(OC)c(NCC(=O)O)c2)c(OC)c1,-2.86
12,COc1cccc2c1C(=O)c1c(O)c3c(c(O)c1C2=O)C[C@@](O)(C(=O)CO)C[C@@H]3O[C@H]1C[C@H](N)[C@H](O)[C@H](C)O1,22
13,C[C@]1(CO)CN(c2cc(C(=O)Nc3ccc4c(c3)-c3c(c(C(N)=O)nn3-c3ccc(F)cc3)CC4)c(Cl)cn2)C[C@@]1(C)CO,-7.03
14,COc1ccc(OC)c(-c2nnc3n2N=C(c2ccc(OC)c(OC)c2)CS3)c1,13.8
15,CC(C)CNc1ccnc(NCc2csc(-c3ccccc3)n2)n1,-11.9
16,Cn1cnc(-c2cc3nccc(Oc4ccc(NC(=S)NC(=O)Cc5ccccc5)cc4F)c3s2)c1,3.19
17,CCN(CC)CCNC(=O)c1c(C)[nH]c(/C=C2\C(=O)Nc3ccc(F)cc32)c1C,8.79 and 5.25
18,Cn1c2ccccc2c2c3c(c4c5ccccc5n(CCC#N)c4c21)CNC3=O,4.83
19,CC(C)(C)n1nc(-c2cccc3ccccc23)c2c(N)ncnc21,6.74
20,O=C(O)C[C@H](O)C[C@H](O)/C=C/c1c(C2CC2)nc2ccccc2c1-c1ccc(F)cc1,5.72
21,O=C(NCCN1CCCCC1)c1ccc(I)cc1,6.46
22,N#CCNC(=O)c1ccc(-c2ccnc(Nc3ccc(N4CCOCC4)cc3)n2)cc1,22.9
23,C[C@H]1[C@H](NC(=O)/C(=N\OC(C)(C)C(=O)O)c2csc(N)n2)C(=O)N1S(=O)(=O)O,0.443
24,CC(C)(C)OC(=O)Nc1ccc(-c2cc(C(=O)NCCCCCCC(=O)NO)no2)cc1,-0.14
25,COc1cccc(NC(=O)/C=C/c2ccc(Cl)cc2)c1,4.58
26,COc1ccc(-c2cc(=O)c3c(O)cc(O)cc3o2)cc1O,3.77

# Same assay, conditions: 5 µM; 24 h; macrophage state: M2-polarized (IL-4 + IL-13), cytokines present during treatment
row,Compound,cell shape (Z-score)
1,CC(=O)Cc1cc(=O)c2c(C)cc(O)c(C3OC(CO)C(O)C(O)C3O)c2o1 (stereo not given),-1.16
2,CN1c2ccccc2C(=O)N2CCc3c([nH]c4ccccc34)[C@@H]21,-7.76
3,O=C1c2ccc(Nc3ccc(F)cc3F)cc2CCc2ccc(OC[C@H](O)CO)cc21,2.03
4,O=C1c2ccccc2C(Cc2ccnc(F)c2)(Cc2ccnc(F)c2)c2ccccc21,1.79
5,CC(Nc1nc(N2CCCC2)nc2ccccc12)c1ccccc1 (stereo not given),-11.8
6,O=C(Nc1nc2ccc(NC(=O)C34CC5CC(CC(C5)C3)C4)cc2s1)c1ccccc1,-6.86
7,O=C(O)Cc1nn(Cc2ccc(Br)cc2F)c(=O)c2ccccc12,-1.61
8,Nc1ccccc1NC(=O)c1ccc(CNC(=O)OCc2cccnc2)cc1,-0.828
9,O=C(CCCc1ccc(-c2ccccc2F)cc1)Nc1ccc(O)cc1,-9.79
10,c1ccc2cc(C3=NCCN3)ncc2c1,0.271
11,O=C1NC(=O)/C(=C/c2ccc3nccc(-c4ccncc4)c3c2)S1,-2.56
12,CC(=O)OCC(=O)[C@@]1(O)[C@H](OC(C)=O)C[C@H]2[C@@H]3CCC4=CC(=O)C=C[C@]4(C)[C@@]3(F)[C@@H](O)C[C@@]21C,-9.46
13,CC(C)C1C2CCC(C2)C1N (stereo not given),-1.17
14,CN1c2cc3c(cc2N=C(c2ccc(C(=O)O)cc2)c2ccccc21)C(C)(C)CCC3(C)C,-8.56
